Assay results as given in the supplement of paper PMC3545927.
This is one part of the list. How many sequences the whole screen found active is unknown.

Target: furin, P09958
Assay: furin cleavage Z-score vs untreated control; higher = more cleavage, active = 3.5 or more, inactive = 1 or less, 8 variable residues between constant flanks
In short: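 The cleavage Z-score is the log read count relative to furin-free reactions, lowess-adjusted and scaled by median absolute deviation. Counts came from sequencing DNA released from bead-bound 8-mer peptide–cDNA fusions after digestion with purified furin for 7.5, 15 or 30 min.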
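Note: purified furin at 1:10 enzyme:substrate in 50 mM HEPES pH 7.5.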

Sequence of furin, P09958 (P09958 whole entry): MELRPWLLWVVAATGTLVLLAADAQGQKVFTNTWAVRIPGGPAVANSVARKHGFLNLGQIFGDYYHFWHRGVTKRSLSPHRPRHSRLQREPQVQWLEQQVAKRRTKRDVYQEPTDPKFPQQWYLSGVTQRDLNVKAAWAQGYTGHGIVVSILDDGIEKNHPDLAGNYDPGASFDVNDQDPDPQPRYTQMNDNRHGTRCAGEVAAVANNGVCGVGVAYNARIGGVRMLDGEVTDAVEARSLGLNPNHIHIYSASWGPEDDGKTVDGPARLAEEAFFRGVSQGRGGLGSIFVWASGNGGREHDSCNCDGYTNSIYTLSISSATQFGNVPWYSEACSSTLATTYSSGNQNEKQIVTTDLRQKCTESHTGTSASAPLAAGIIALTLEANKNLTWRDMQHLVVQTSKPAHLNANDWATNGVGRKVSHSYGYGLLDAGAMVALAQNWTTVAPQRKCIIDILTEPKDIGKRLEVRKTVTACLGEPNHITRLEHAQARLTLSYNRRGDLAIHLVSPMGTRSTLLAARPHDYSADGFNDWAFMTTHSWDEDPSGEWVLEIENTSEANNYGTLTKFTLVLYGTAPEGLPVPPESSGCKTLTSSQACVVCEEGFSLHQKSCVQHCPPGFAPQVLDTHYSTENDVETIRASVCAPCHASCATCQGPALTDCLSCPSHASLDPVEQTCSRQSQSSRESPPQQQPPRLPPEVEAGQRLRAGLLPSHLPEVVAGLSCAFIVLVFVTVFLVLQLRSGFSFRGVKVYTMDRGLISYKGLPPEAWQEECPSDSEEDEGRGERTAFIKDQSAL

Sequence	furin cleavage Z-score (7.5 min)	furin cleavage Z-score (15 min)	furin cleavage Z-score (30 min)
CATNPKPQKKAGNASASA [HC162]	-1.19 (inactive)	-0.825 (inactive)	-2.33 (inactive)
CASAPCSAHLAGNASASA [HC2483]	-0.101 (inactive)	0.964 (inactive)	0.332 (inactive)
CATVATRDGKAGNASASA [HC283]	-0.692 (inactive)	-1.6 (inactive)	-0.623 (inactive)
CARQPRKQGGAGNASASA [FS-2445]	-0.459 (inactive)	0.227 (inactive)	0.306 (inactive)
CARFSRTVQDAGNASASA [FS-2668]	2.27	2.81	4.69 (active)
CARDERSWFRAGNASASA [FS-2901]	0.291 (inactive)	-0.493 (inactive)	0.641 (inactive)
CARSKRTEQDAGNASASA [FS-2088]	-0.228 (inactive)	1.41	1.56
CARFFRSACSAGNASASA [FS-1820]	0.97 (inactive)	0.0813 (inactive)	-0.895 (inactive)
CARFVRSVMSAGNASASA [FS-3248]	4.15 (active)	5.68 (active)	5.23 (active)
CARFLRSKTLAGNASASA [FS-2415]	0.914 (inactive)	1.56	0.306 (inactive)
CANFKRSVASAGNASASA [FS-1847]	0.0489 (inactive)	1.11	0.734 (inactive)
CARFIRSVMSAGNASASA [FS-3246]	5.54 (active)	5.87 (active)	8.7 (active)
CARFLRSVMSAGNASASA [FS-1821]	1.23	4.09 (active)	5.69 (active)
CARMLRSVFSAGNASASA [FS-1831]	-0.826 (inactive)	-0.551 (inactive)	1.65
CADNEVVTSTAGNASASA [HC2301]	-1.07 (inactive)	-0.505 (inactive)	0.105 (inactive)
CAQSFQVAHLAGNASASA [HC771]	0.912 (inactive)	0.131 (inactive)	0.722 (inactive)
CAEVVTNTWVAGNASASA [HC158]	-1.52 (inactive)	-0.248 (inactive)	-0.0393 (inactive)
CAFCHSKKKCAGNASASA [HC857]	-1.27 (inactive)	-0.504 (inactive)	-0.238 (inactive)
CAALAAYCLSAGNASASA [HC995]	1.28	-0.793 (inactive)	0.489 (inactive)
CARLRRVICAAGNASASA [FS-2997]	-0.794 (inactive)	-0.656 (inactive)	-0.232 (inactive)
CARFIRGVVDAGNASASA [FS-2332]	3.17	2.98	5.27 (active)

Sequence	furin cleavage Z-score (7.5 min)	furin cleavage Z-score (15 min)	furin cleavage Z-score (30 min)
CARFVRFVPLAGNASASA [FS-1706]	1.17	1.76	4.38 (active)
CARTRKFVVDAGNASASA [FS-2315]	0.233 (inactive)	-0.721 (inactive)	-0.0413 (inactive)
CAREKKDVPLAGNASASA [FS-3187]	0.508 (inactive)	2.05	-1.3 (inactive)
CARFVRDACAAGNASASA [FS-2928]	0.546 (inactive)	1.42	3.66 (active)
CARFDRQASAAGNASASA [FS-2011]	-0.397 (inactive)	-0.361 (inactive)	-1.3 (inactive)
CARSLRFVTLAGNASASA [FS-1793]	0.3 (inactive)	1.63	1.68
CADDGRTCVDAGNASASA [FS-1981]	-1.75 (inactive)	-1.46 (inactive)	-0.526 (inactive)
CARKKKCKICAGNASASA [FS-2689]	-0.917 (inactive)	-0.723 (inactive)	-0.00697 (inactive)
CAMTPCSAHLAGNASASA [HC2466]	-1.89 (inactive)	0.877 (inactive)	-0.495 (inactive)
CAEFPCHRPSAGNASASA [HC2327]	-0.796 (inactive)	-0.578 (inactive)	-1.81 (inactive)
CAEITTPCSGAGNASASA [HC1964]	-1.53 (inactive)	-0.885 (inactive)	-1.78 (inactive)
CATTACSGSWAGNASASA [HC1863]	-0.8 (inactive)	-0.656 (inactive)	-0.444 (inactive)
CASHPCSAHLAGNASASA [HC2495]	1.02	0.719 (inactive)	0.0481 (inactive)
CASHAVVARSAGNASASA [FS-1080]	4.85 (active)	4.91 (active)	5.66 (active)
CAYLSRVARSAGNASASA [FS-738]	9.42 (active)	9.32 (active)	8.94 (active)
CASPPVVPQSAGNASASA [HC768]	-0.954 (inactive)	0.785 (inactive)	-0.882 (inactive)
CAWRCRVARSAGNASASA [FS-897]	5.68 (active)	5.73 (active)	6.03 (active)
CAAPPPSWDQAGNASASA [HC960]	-0.113 (inactive)	-0.447 (inactive)	-0.277 (inactive)
CALVILNAASAGNASASA [HC536]	1.04	-0.834 (inactive)	0.192 (inactive)
CAEAPCHRPSAGNASASA [HC2323]	0.662 (inactive)	-0.37 (inactive)	-0.247 (inactive)
CAMESCSQHLAGNASASA [HC1717]	0.437 (inactive)	1.13	-0.426 (inactive)
